Measured values taken from PubChem BioAssay (NCI).
Values joined by “and” are separate entries in the source; they are usually repeats but may differ in a detail not shown here. Equal values may be shown once. This is part of a sample that, as a whole, favours compounds with a hit. Of some 83,000 tested, about 20% had one in any assay.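 Activity criterion: percent growth below 10, measured after cells in 96-well plates were exposed to a single compound concentration for 48 hours.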 Unmarked numbers belong to inactive results. Active and inactive are the calls of the source.

Columns and labels:
Assay in all cases: NCI-60 one-dose screen, 48 h (100 = growth as untreated, 0 = no growth, -100 = all killed)
Conditions in all cases: 10 µM
SR leukemia = tested on: SR leukemia
RPMI-8226 leukemia = tested on: RPMI-8226 leukemia
OVCAR-8 ovarian = tested on: OVCAR-8 ovarian
OVCAR-5 ovarian = tested on: OVCAR-5 ovarian
OVCAR-4 ovarian = tested on: OVCAR-4 ovarian
SK-OV-3 ovarian = tested on: SK-OV-3 ovarian
IGROV1 ovarian = tested on: IGROV1 ovarian
OVCAR-3 ovarian = tested on: OVCAR-3 ovarian
HS 578T breast = tested on: HS 578T breast
NCI/ADR-RES ovarian = tested on: NCI/ADR-RES ovarian
T-47D breast = tested on: T-47D breast
BT-549 breast = tested on: BT-549 breast
MDA-MB-435 melanoma = tested on: MDA-MB-435 melanoma
SW-620 colon = tested on: SW-620 colon
MCF7 breast = tested on: MCF7 breast
HCT-116 colon = tested on: HCT-116 colon
HCC-2998 colon = tested on: HCC-2998 colon
KM12 colon = tested on: KM12 colon
MDA-MB-468 breast = tested on: MDA-MB-468 breast

| Compound | growth (SR leukemia) | growth (RPMI-8226 leukemia) | growth (OVCAR-8 ovarian) | growth (OVCAR-5 ovarian) | growth (OVCAR-4 ovarian) | growth (SK-OV-3 ovarian) | growth (IGROV1 ovarian) | growth (OVCAR-3 ovarian) | growth (HS 578T breast) | growth (NCI/ADR-RES ovarian) | growth (T-47D breast) | growth (BT-549 breast) | growth (MDA-MB-435 melanoma) | growth (SW-620 colon) | growth (MCF7 breast) | growth (HCT-116 colon) | growth (HCC-2998 colon) | growth (KM12 colon) | growth (MDA-MB-468 breast) |
| --- | --- | --- | --- | --- | --- | --- | --- | --- | --- | --- | --- | --- | --- | --- | --- | --- | --- | --- | --- |
| CN(C)c1ccc(/C=C/c2nc3ccccc3c(=O)n2CC(=O)Nc2ccccc2)cc1 | 75.5% | 64.3% | 25.9% | 89.1% | 35.5% | 92% | 76.2% | 26.4% | 44.7% | 30.4% | 49.3% | -1.24% (active) | 60.2% | 57.8% | 26% | 31.1% | 58.2% | 75.7% | -4.96% (active) |
| Cn1cc(-c2cc(N)n3nc(-c4c[nH]c5ccc(Br)cc45)cc3n2)c2cccnc21 | -23.6% (active) | 3.37% (active) | -68.8% (active) | -87.4% (active) | -42.2% (active) | -72.6% (active) | -69.8% (active) | -78.9% (active) | -38.8% (active) | -55.7% (active) | -75.7% (active) | -83.7% (active) | -77.7% (active) | -78.6% (active) | -78.5% (active) | -87.9% (active) | -97.8% (active) | -78.3% (active) | – |
| CC(=O)Nc1ccc(-c2cn(-c3cccc(C(=O)Nc4cccc(OC(F)(F)F)c4)c3)nn2)cn1 | 97.8% | 96% | 57.1% | 108% | 102% | 93.9% | 108% | 110% | 53.7% | 97.7% | 93.2% | 96.7% | 61.4% | 90.1% | 70.1% | 88.6% | 110% | 30.1% | 86.7% |
| O=c1c2ccccc2nc(COc2ccccc2)n1/N=C/c1ccc(N2CCCC2)cc1 | 73.9% | 64.1% | 99% | 96.6% | 81.8% | 113% | 97.2% | 105% | 94.8% | 94.3% | 57.7% | 84.8% | 99.5% | 109% | 87.6% | 79.5% | 106% | 96.7% | – |
| COc1ccc(C2N(c3ccc(Br)cc3)N=C(C(C)=O)N2[C@H]2[C@H](OC(C)=O)O[C@H](COC(C)=O)[C@@H](OC(C)=O)[C@@H]2OC(C)=O)cc1 (some centres undefined) | 75.9% | 41.1% | 78% | 85.6% | 71.6% | 61.4% | 77.8% | 73.2% | 63.3% | 62.1% | 52.8% | 91.2% | 83.7% | 82.5% | 62.7% | 69% | 75.4% | 70.6% | 72.6% |
| Nc1nc(-c2ccccc2)cs1 | 30% | 34.6% | 37.7% | 83.5% | 59.4% | 82.5% | 63.7% | 44.6% | 55.8% | 28.5% | 16.3% | 31.1% | 67.9% | 70.5% | 39.7% | 50.7% | 74.6% | 43.1% | 55.1% and 115% |
| CN(C)c1ccc(/C=C/c2nc3ccccc3c(=O)n2CC(=O)Nc2ccc(Cl)cc2)cc1 | 81.2% | 88.1% | 2.8% (active) | 75.4% | 7.27% (active) | 84.8% | 88.3% | 42.2% | 17.1% | 22.4% | 75.1% | 26.6% | 68.8% | 61.9% | 27.9% | 56.8% | 68% | 55.1% | – |
| CCOC(=O)c1sc(N/N=C(\C)c2ccc3c(c2)Nc2ccccc2S3)nc1C | 18.8% | 20.1% | 38.7% | 30.6% | 44.1% | 68.5% | 39.6% | 46.1% | 30.9% | 28.8% | 8.5% (active) | 48.1% | 34.5% | 20.3% | -2.84% (active) | 23.4% | 3.51% (active) | 7.04% (active) | 8.47% (active) |
| CC1(C)[C@@H](NCO)CC[C@]2(C)[C@H]3C(=O)C=C4[C@@H]5C[C@](C)(CO)CC[C@]5(C)CC[C@@]4(C)[C@]3(C)CC[C@@H]12 | 10.3% | -1.48% (active) | 70.9% | 66.1% | 55.4% | 92.8% | 53.8% | 85.4% | 44% | 56% | 63.9% | 81.8% | 59.9% | 35.2% | 33.7% | 37.8% | 40.8% | 65.7% | 47.2% |
| COc1cc(C2CC(c3ccc(C)cc3)=Nc3c(N)nc(N)nc3N2)ccc1Oc1nc(Nc2ccc(F)cc2)nc(N(C)C)n1 (centres undefined) | 0.613% (active) | 22.3% | 61.2% | 99.6% | 50.9% | 100% | 53.8% | 56.2% | 57.6% | 51.7% | 64.5% | 65.4% | 63.2% | 58.8% | 5.19% (active) | 6.7% (active) | 29.9% | 52% | 15.6% |
| O=c1[nH]c2ccccc2cc1CSc1ccc(Nc2nccc(-c3ccc4ccccc4c3)n2)cc1 | 80.7% | 67.5% | -28% (active) | 62.9% | -13.6% (active) | 116% | 73.9% | 13.1% | 60.6% | 24.4% | 86.8% | 48.6% | 69.8% | 32.9% | 19% | 26.2% | 63.5% | 50.2% | -3.76% (active) |
| CCCn1c(=O)c2[nH]c(-c3ccc(OCc4nc5ccc(C(F)(F)F)cc5[nH]4)cc3)nc2n(CCC)c1=O | 24.6% | 28.1% | -7.74% (active) | 82.3% | 60% | 90.7% | 62.7% | 52.5% | 33.4% | 55.8% | 33.2% | 41.7% | 63% | 70% | 28.3% | 25.2% | 76.7% | 55.5% | – |
| COc1cc(NC(=O)CSc2nnc(-c3ccc4nc(-c5ccc(Cl)cc5)[nH]c4c3)o2)cc(OC)c1OC | 48% | 21.3% | 42.1% | 132% | 61.9% | 101% | 73.8% | 71.8% | 50.6% | 99.8% | 13.2% | 63.1% | 67.8% | 80.1% | 29.1% | 37.1% | 110% | 70% | 58.3% |
| Cc1ccc(-c2nc(Nc3ccc(C)c(S(N)(=O)=O)c3)c3ccccc3n2)cc1 | 3.79% (active) | 87% | 45.9% | 94% | 70.1% | 125% | 87.5% | 57% | 102% | 60.3% | 84.2% | 104% | 74.6% | 37.2% | 26.2% | 29.5% | 49.5% | 40% | 1.27% (active) |
| O=C1CCC(N2Cc3cc(NC(=O)COc4ccccc4)ccc3C2=O)C(=O)N1 (centres undefined) | 73.1% | 65% | 47.8% | 83.3% | 72.2% | 99.2% | 45.8% | 85.8% | 36.3% | 37.8% | 49.2% | 4.38% (active) | 88.1% | 55.2% | 70.3% | 103% | 83.5% | 74.5% | – |
| COc1ccc(C(=O)CSc2nnc(-c3c[nH]c4ccccc34)n2-c2ccccc2)cc1 | 79.7% | 72.7% | 15.5% | 77.4% | 0.569% (active) | 66.3% | 60.5% | 53.6% | 15.5% | 16.3% | 56.7% | 24.7% | 69.1% | 86.3% | 45.6% | 52.5% | 77.8% | 88.1% | 59.8% |
